The campaign covered roughly 39,000 compounds. About 1,500 (3.8%) were called active. Only a selection was taken, and actives are over-represented in it overall.
Each molecule was assayed on HSkMC (human skeletal muscle cells) (assay: cytotoxicity call (relative viability < 0.9)). Details: 10 µM.

| Structure (SMILES) | cytotoxicity call |
| --- | --- |
| CCCN(C)C[C@@H]1OCCCC[C@@H](C)Oc2ccc(NC(=O)Nc3ccc(OC)cc3)cc2C(=O)N([C@H](C)CO)C[C@@H]1C | inactive |
| CCC(=O)N(C)C[C@H]1Oc2ncc(C#C[C@@H](C)O)cc2C(=O)N([C@H](C)CO)C[C@@H]1C | inactive |
| C[C@H](CO)N1C[C@H](C)[C@@H](CN(C)Cc2ccc(Cl)c(Cl)c2)Oc2ccc(NS(=O)(=O)c3ccccc3)cc2C1=O | inactive |
| O=C(C[C@H]1CC[C@@H]2[C@H](COC[C@@H](O)CN2S(=O)(=O)c2cccc(F)c2)O1)NCCCN1CCOCC1 | inactive |
| C[C@H]1CN([C@@H](C)CO)C(=O)Cc2cc(NC(=O)Nc3ccc(F)cc3)ccc2O[C@@H]1CN(C)Cc1ccc(Cl)c(Cl)c1 | active |
| COc1ccc(S(=O)(=O)N(C)C[C@@H]2Oc3ccc(NC(=O)Nc4c(C)noc4C)cc3CC(=O)N([C@@H](C)CO)C[C@H]2C)cc1 | inactive |
| C[C@H](CO)N1C[C@H](C)[C@H](CN(C)Cc2ccc(C(=O)O)cc2)Oc2ccc(NC(=O)Nc3ccc(C(F)(F)F)cc3)cc2C1=O | inactive |
| C/C=C/c1ccc2c(c1)O[C@@H](CN(C)S(=O)(=O)c1ccc(C)cc1)[C@@H](C)CN([C@@H](C)CO)S2(=O)=O | inactive |
| CC(C)C#Cc1ccc2c(c1)O[C@H](CN(C)C(=O)Cc1ccccn1)[C@H](C)CN([C@H](C)CO)S2(=O)=O | inactive |
| Cc1nc(C)n(C(=O)N2CCOCC2)n1 | inactive |
| c1ccc(CNc2ccc3c(ccc4c5ccccc5[nH]c34)n2)cc1 | active |
| CCCCC1C(=O)N(c2ccccc2)N(c2ccc(O)cc2)C1=O (stereo not given) | inactive |
| C[C@@H]1CN([C@@H](C)CO)S(=O)(=O)c2ccc(-c3cncnc3)cc2O[C@H]1CN(C)C(=O)Cc1cccnc1 | inactive |
| COC[C@H]1CN(C)N=C(C2CC2)O1 | inactive |
| COc1ccc(S(=O)(=O)N(C)C[C@H]2OCc3cnnn3CCCC(=O)N([C@H](C)CO)C[C@@H]2C)cc1 | inactive |
| Nc1ccc(-n2cc(CCC(=O)NO)nn2)cc1 | inactive |
| COc1ccc2c3c([nH]c2c1)[C@H](CO)N(C[C@]13CN(Cc2cc(on2)-c2ccccc2)C1)C(=O)Nc1ccc(cc1)F | active |
| C[C@H]1CN([C@@H](C)CO)C(=O)c2cccc(NC(=O)c3cnccn3)c2O[C@@H]1CN(C)S(=O)(=O)c1cccs1 | inactive |
| C[C@H]1CN([C@@H](C)CO)S(=O)(=O)c2ccc(C#Cc3ccc(F)cc3)cc2O[C@@H]1CN(C)C(=O)c1ccccn1 | inactive |
| C[C@@H]1CN([C@H](C)CO)C(=O)c2cc(NC(=O)CCC(F)(F)F)ccc2O[C@@H]1CN(C)C(=O)Nc1cccc2ccccc12 | inactive |

| Structure (SMILES) | cytotoxicity call |
| --- | --- |
| CCCCC(CC)CN1CN(CC(CC)CCCC)CC(C)(N)C1 (stereo not given) | active |
| COc1cccc(S(=O)(=O)N(C)C[C@@H]2Oc3cc(Br)ccc3S(=O)(=O)N([C@@H](C)CO)C[C@@H]2C)c1 | inactive |
| C[C@@H]1CN([C@H](C)CO)C(=O)c2cc(NC(=O)Nc3ccc(C(F)(F)F)cc3)ccc2O[C@@H](C)CCCCO[C@H]1CN(C)Cc1ccc(C(=O)O)cc1 | inactive |
| C[C@@H]1CN([C@@H](C)CO)C(=O)Cc2cc(NS(=O)(=O)c3ccccc3)ccc2O[C@@H]1CN(C)Cc1ccncc1 | inactive |
| C[C@H](CO)N1C[C@H](C)[C@@H](CN(C)Cc2ccncc2)Oc2ccc(NC(=O)Nc3ccc(C(F)(F)F)cc3)cc2CC1=O | active |
| CC(C)NC(=O)N(C)C[C@@H]1Oc2ccc(NS(=O)(=O)c3cn(C)cn3)cc2CC(=O)N([C@H](C)CO)C[C@@H]1C | inactive |
| C[C@@H]1CN([C@@H](C)CO)C(=O)c2cc(NS(=O)(=O)c3ccc(Cl)cc3)ccc2O[C@@H]1CN(C)Cc1ccc(-c2ccccc2)cc1 | active |
| CCC(=O)N1C[C@]2(CN(C2)S(=O)(=O)C)c2c(n(c3cc(ccc23)OC)C)[C@@H]1CO | inactive |
| C[C@@H]1CN([C@H](C)CO)C(=O)c2cc(NC(=O)Nc3cccc4ccccc34)ccc2O[C@@H]1CN(C)Cc1ccc2c(c1)OCO2 | inactive |
| C[C@@H]1CN([C@H](C)CO)C(=O)c2cc(C#CC3(O)CCCC3)cnc2O[C@@H]1CN(C)C(=O)Cc1ccncc1 | inactive |
| CN(C)CCCCNC(=O)[C@H]1C[C@H]2C(=O)N[C@@H](Cc3ccccc3)C(=O)N2[C@H]1c1cccc(OCCO)c1 | inactive |
| Cc1noc(C)c1NC(=O)Nc1cccc2c1O[C@H](CN(C)Cc1ccc(C(F)(F)F)cc1)[C@@H](C)CN([C@@H](C)CO)C2=O | inactive |
| CCc1nc2ccc(C(=O)NC3CCN(Cc4ccccc4)CC3)cn2c1N(C)Cc1cc2ccccc2s1 | active |
| C[C@@H]1CCCCO[C@@H](CN(C)Cc2ccc3c(c2)OCO3)[C@@H](C)CN([C@@H](C)CO)C(=O)c2cc(NC(=O)Nc3ccc4c(c3)OCO4)ccc2O1 | inactive |
| C[C@@H]1CN([C@H](C)CO)C(=O)c2cc(NC(=O)c3ccccc3)ccc2O[C@@H](C)CCCCO[C@@H]1CN(C)Cc1ccc(Cl)c(Cl)c1 | inactive |
| COc1ccc(NC(=O)Nc2ccc3c(c2)C(=O)N([C@@H](C)CO)C[C@@H](C)[C@@H](CN(C)Cc2ccccc2)OCCCC[C@@H](C)O3)cc1 | inactive |
| COc1ccc(S(=O)(=O)N(C)C[C@H]2OCCCC[C@H](C)Oc3ccc(NC(=O)c4ccccc4)cc3C(=O)N([C@@H](C)CO)C[C@H]2C)cc1 | inactive |
| Cc1ccc(S(=O)(=O)Nc2ccc3c(c2)CC(=O)N([C@@H](C)CO)C[C@H](C)[C@@H](CN(C)Cc2ccc(C(F)(F)F)cc2)O3)cc1 | active |
| C[C@@H]1CN([C@H](C)CO)C(=O)c2cccc(NC(=O)Nc3ccc(F)cc3)c2O[C@@H]1CN(C)Cc1ccc(Cl)c(Cl)c1 | inactive |
| CCNC(=O)C[C@H]1C=C[C@H](NC(=O)C2CC2)[C@@H](CO)O1 | inactive |

| Structure (SMILES) | cytotoxicity call |
| --- | --- |
| C[C@H]1CN([C@@H](C)CO)C(=O)c2cccc(NC(=O)Nc3ccc4c(c3)OCO4)c2O[C@@H]1CN(C)C(=O)Nc1ccc(C(F)(F)F)cc1 | inactive |
| C[C@H](CO)N1C[C@H](C)[C@H](CN(C)Cc2ccc(C(F)(F)F)cc2)Oc2ccc(NC(=O)Cc3ccccc3)cc2C1=O | inactive |
| C[C@@H]1CN([C@H](C)CO)C(=O)c2cc(NC(=O)C3CC3)ccc2O[C@H]1CN(C)S(=O)(=O)c1cccs1 | inactive |
| C[C@@H]1CN([C@H](C)CO)C(=O)Cc2cc(NS(=O)(=O)c3cn(C)cn3)ccc2O[C@H]1CN(C)C(=O)Nc1ccc(F)cc1 | inactive |
| COc1ccc(C(=O)C=Cc2ccccc2)cc1 | inactive |
| COc1ccccc1CNC(=O)C[C@H]1C[C@@H]2c3cc(NC(=O)NC4CCCC4)ccc3O[C@@H]2[C@@H](CO)O1 | inactive |
| COc1ccc2c3c([nH]c2c1)[C@@H](CO)N(C[C@]13CCN(CC1)Cc1ccccc1F)S(=O)(=O)c1cn(cn1)C | inactive |
| COc1ccc(S(=O)(=O)Nc2ccc3c(c2)C(=O)N([C@H](C)CO)C[C@@H](C)[C@H](CN(C)Cc2ccc(Oc4ccccc4)cc2)O3)cc1 | inactive |
| CC(C)NC(=O)Nc1cccc2c1O[C@@H](CN(C)C(=O)Nc1ccc3c(c1)OCO3)[C@H](C)CN([C@H](C)CO)C2=O | inactive |
| C[C@H](O)[C@H](O)[C@@H](O)[C@@H](O)/C=N/NC(=O)CCCCC(=O)NO | inactive |
| C[C@@H]1CCCCO[C@@H](CN(C)Cc2ccc(C(F)(F)F)cc2)[C@H](C)CN([C@H](C)CO)C(=O)c2cc(NS(=O)(=O)c3ccc(F)cc3)ccc2O1 | inactive |
| COCCNCc1ccc(-c2cc3nccc(Oc4ccc(NC(=O)C5(C(=O)Nc6ccc(F)cc6)CC5)cc4F)c3s2)nc1 | active |
| C[C@H]1CC=CC[C@H](c2cccc(Cl)c2)NC(=O)[C@@H](Cc2ccccc2)N(C)C(=O)c2ccccc2O1 | inactive |
| Cc1cc(-c2cccs2)cc(C)n1 | inactive |
| C[C@H]1CN([C@@H](C)CO)C(=O)c2cc(NC(=O)Nc3ccc4c(c3)OCO4)ccc2O[C@H]1CN(C)Cc1ccc(Cl)c(Cl)c1 | inactive |
| COc1ccc(CN(C)C[C@@H]2OCCCC[C@H](C)Oc3ccc(NS(=O)(=O)c4ccc(Cl)cc4)cc3C(=O)N([C@H](C)CO)C[C@H]2C)cc1 | inactive |
| COc1cccc(S(=O)(=O)N(C)C[C@H]2OCc3cn(nn3)CCCC(=O)N([C@H](C)CO)C[C@H]2C)c1 | inactive |
| C[C@H](CO)N1C[C@H](C)[C@H](CN(C)Cc2ccccc2)Oc2ccc(NC(=O)Nc3ccc(C(F)(F)F)cc3)cc2CC1=O | active |
| Cc1ccc(S(=O)(=O)Nc2ccc3c(c2)CC(=O)N([C@H](C)CO)C[C@H](C)[C@H](CN(C)C(=O)Nc2cccc4ccccc24)O3)cc1 | inactive |
| O=C(C[C@@H]1CC[C@@H](NC(=O)c2cnccn2)[C@H](CO)O1)NCc1ccccc1F | inactive |

Reference: the antibiotic and cytotoxicity screens of Wong et al. (2023)
